These results are taken from PubChem BioAssay (NCATS).

Assay [1] deals with Lysosomal acid glucosylceramidase (Homo sapiens) (UniProt P04062). Description: Glucocerebrosidase-p2 (AID 348; in the data active = potency below about 10 µM; also: potency is read from the fitted curve at half-maximal effect). The following applies: purified GBA, blue fluorogenic substrate, 40 min. Summed up: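 Compounds titrated from 0.6 nM upwards against 0.2 nM enzyme in pH 5.9 citric acid/KH2PO4, taurocholate, tween-20; blue fluorogenic substrate 80 uM, 40 min room temperature, stopped and read Ex 365/Em 440 for AC50.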

Assay [2] can be described thus: NFAT Signaling Pathway (AID 444; active = well fitted curve in either direction with a large enough effect, not every such curve was filed as active;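 also: carbachol stimulus at about its EC50 of 1 µM final; % is scaled to controls: 0 for no effect and ±100 for the full control effect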). The following applies: Jurkat NFAT-bla M1, carbachol, beta-lactamase ratio, 5 h; at 7.69 µM (top of the series) unless noted. Summed up:
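Read-out: CCF4 FRET ratio (460 nm/530 nm) after 1 h RT dye loading, used for %activity and AC50 from titration series. Cells: Jurkat NFAT-β-lactamase/M1 line, treated with compound plus 1 uM carbachol for 5 h, 37 °C.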

A short description of assay [3]: Stat Signaling Pathway (AID 446; active = well fitted curve in either direction with a large enough effect, not every such curve was filed as active;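 also: ME-180 cervical cancer cells given 40 pM IL-6 alongside compound; SIE-controlled beta-lactamase reporter measured as 460/530 nm FRET emission ratio; % is scaled to controls: 0 for no effect and ±100 for the full control effect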). The following applies: ME-180 SIE beta-lactamase reporter, IL-6 stimulated, 5 h; at 7.69 µM (top of the series) unless noted. Summed up: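 Reporter line: ME-180 cervical carcinoma, SIE-beta-lactamase. Treatment: compound with 40 pM IL-6, 5 hrs, 37 C, in low-serum OPTI-MEM with 10 mM HEPES pH 7.3. Detection: 460/530 nm fluorescence.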

The target of assay [4] is Glucocorticoid receptor (Homo sapiens) (UniProt P04150). Description: GR-GFP Redistribution (AID 450;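 active = compounds whose dose series gives a full or clear partial fitted curve of increased nuclear translocation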; also: potency is read from the fitted curve at half-maximal effect). The following applies: U2OS GR-GFP nuclear translocation, laser cytometry, 2 h.
Assay [5] has the same target. Briefly: GR-EFC Redistribution (AID 451; calls by dose curve; also: potency is read from the fitted curve at half-maximal effect). The following applies: CHO-K1 GR-EFC translocation, beta-gal luminescence, 2 h. Summed up: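 Translocation of GR-ED fusion to nuclear EA restores b-gal, read by luminescence after 1 h room-temperature detection. Engineered CHO-K1 biosensor cells, 1,000/well, exposed 2 h at 37 C to titrations up to 46 uM final.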
The target of assay [6] is Mitogen-activated protein kinase 10 (Mus musculus) (UniProt Q61831). Description: JNK3 AlphaScreen Assay (AID 530; active = well fitted curve in either direction with a large enough effect, not every such curve was filed as active;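 also: kinase came from lysate of stimulated human HepG2 cells; signal reports phosphorylation of biotinylated GST-cJun 1-79 at Ser73 with 10 µM ATP; % is scaled to controls: 0 for no effect and ±100 for the full control effect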). The following applies: JNK3 lysate, c-Jun phosphorylation; series mostly up to 57.1 µM. Summed up: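 Room-temperature AlphaScreen kinase assay; pre-activated HepG2 lysate as JNK3 source, biotin-GST-cJun(1-79) substrate, 10 uM ATP, compound 15 min preincubation.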
On the technique in general: Alpha assays give light when donor and acceptor beads are brought close together.

Assay [7] in a line: qHTS Assay for Lipid Storage Modulators (AID 1519; calls by dose curve). The following applies: Drosophila S3 cells, BODIPY lipid droplet/cell ratio, laser cytometry, cells loaded with oleic acid; for activity change, negative = inhibition: at 57.5 µM (top of the series). Summed up:
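Cells seeded at 5,000 per well were treated with compounds over a concentration series and loaded with oleic acid (400 uM, as added). Lipid droplet fluorescence (488 nm excitation, 500-530 nm channel) was read by laser-scanning cytometry and normalized to 20 uM Triacsin C.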

The target of assay [8] is Dual specificity protein kinase CLK4 (Homo sapiens) (UniProt Q9HAZ1). Briefly: qHTS Assay for Inhibitors of CDC-like Kinase 4 (Kinase-Glo Assay) (AID 1770). Also: % is scaled to controls: 0 for no effect and ±100 for the full control effect; nearly all actives have a fitted effect of over 65% in size. The following applies: recombinant Clk4, Kinase-Glo ATP depletion luminescence; series mostly up to 66.7 µM. The essentials:
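Inhibition was judged from remaining ATP, measured by Ultra-Glo luciferase bioluminescence after Clk4 (25 nM) had acted on RS peptide at 1 uM ATP for 4.5 hours, room temperature.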
On the technique in general: In qHTS, concentration-response curves come from the screen itself.

Assay [9] has the same target. Description: qHTS Assay for Inhibitors of CDC-like Kinase 4 (ADP-Glo Assay) (AID 1771). Also: % is scaled to controls: 0 for no effect and ±100 for the full control effect; nearly all actives have a fitted effect of over 70% in size. The following applies: recombinant CLK4, ADP-Glo luminescence; series mostly up to 80 µM. Summed up:
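Clk4 (25 nM) was incubated 1 hr at room temperature with 100 uM RS repeat peptide and 1 uM ATP in buffer with 2 mM MgCl2, 0.5 mM EGTA, 2.5 mM DTT. ADP formed was quantified by ADP-Glo luminescence.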

Assay [10] shares this target. Briefly: qHTS Assay for Inhibitors of CDC-like Kinase 4 (ADP-FP Assay) (AID 1795).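 Also: recombinant human CLK4 phosphorylating RS repeat peptide at 1 µM ATP; % is scaled to controls: 0 for no effect and ±100 for the full control effect; nearly all actives have a fitted effect of over 60% in size.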 The following applies: Transcreener ADP fluorescence polarization; series mostly up to 50 µM. The essentials:
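Inhibition of ADP formation by 6.25 nM Clk4 is measured using 1 uM ATP and 100 uM RS repeat peptide over one hour. Produced ADP displaces a fluorescent tracer from antibody, lowering polarization.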

The target in assay [11] is Ubiquitin carboxyl-terminal hydrolase 1 (Homo sapiens) (UniProt O94782). Description: Inhibitors of USP1/UAF1: Pilot qHTS (AID 504865).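 Also: rhodamine fluorescence freed from ubiquitin-rhodamine substrate followed over time; top concentration of the series differs between compounds; % is scaled to controls: 0 for no effect and ±100 for the full control effect; nearly all actives have a fitted effect of over 35% in size.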 The following applies: purified USP1/UAF1, Ub-rhodamine cleavage fluorescence; series mostly up to 54.9 µM. Summed up: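 Kinetic fluorescence assay: 1nM USP1/UAF1, 15 min compound preincubation, then 150nM Ub-Rho; 480/540 nm.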
Assay [12] is described as follows: Primary qHTS for small molecule stabilizers of the endoplasmic reticulum resident proteome: Secreted ER Calcium Modulated Protein (SERCaMP) assay (AID 1508630). Also: % is scaled to controls: 0 for no effect and ±100 for the full control effect. The following applies: SH-SY5Y GLuc-SERCaMP (Gaussia luciferase released on ER calcium loss) secretion, thapsigargin, luminescence; series mostly up to 38.4 µM. The essentials: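 GLuc-SERCaMP-expressing SH-SY5Y cells, pretreated 16 h with compound, are challenged with thapsigargin to empty ER calcium stores; after 4 h, coelenterazine is added directly to the medium and luminescence is imaged.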

The nature of assay [13]: AP1 Signaling Pathway (AID 357; active = well fitted curve in either direction with a large enough effect, not every such curve was filed as active). The following applies: ME-180 (cervical carcinoma) AP-1-bla reporter, EGF-induced, beta-lactamase ratio, 5 h; at 7.69 µM (top of the series) unless noted. The essentials:
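Beta-lactamase reporter under AP-1 response element, ME-180 background. Stimulus: EC50 EGF. Compound exposure 5 h, 37 °C. Detection: CCF4, 2.5 h RT, 460/530 nm. Values: AC50 from titration.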

For assay [14], the target named is Cytochrome P450 1A2 (Homo sapiens) (UniProt P05177). Briefly: p450-cyp1a2 (AID 410; calls by dose curve; also: potency is read from the fitted curve at half-maximal effect). The following applies: recombinant CYP1A2, luciferin-ME demethylation, luminescence; series mostly up to 57 µM. Summed up:
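Human CYP1A2 (20nM) demethylated Luciferin-ME at its Km (100uM) in 100mM KPO4. After 10 min compound preincubation, NADPH regeneration ran the reaction 60 min at room temperature. Luciferin was read by luminescence, normalized to 57 uM furafylline.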

Assay [15] has as its target Cytochrome P450 3A4 (Homo sapiens) (UniProt P08684). Briefly: qHTS Assay for Activators of Cytochrome P450 3A4 (AID 885). Also: nearly all actives have a fitted effect of over 65% in size. The following applies: recombinant CYP3A4, Luciferin-PPXE luminescence, 60 min; series mostly up to 57.1 µM. The essentials:
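Signal was normalized against complete inhibition by 57 uM ketoconazole. The reaction used 20nM CYP3A4 with 25uM Luciferin-PPXE, 10-min compound preincubation and a 60-min NADPH-supported step at RT.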

In assay [16] the target is 3',5'-cyclic-AMP phosphodiesterase 4B (Homo sapiens) (UniProt Q07343). Briefly: qHTS Assay for Inhibitors of PDE-IV (AID 607; active = well fitted activation curve with a large enough effect in the main read-out, with a control signal flat, not every such curve was filed as active; also: % of control where 0% means no effect). The following applies: HEK293 ACTOne CNG channel cells, membrane potential fluorescence; series mostly up to 22.9 µM. Summed up: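 Cell-based read-out of cAMP via a modified cyclic nucleotide-gated channel and membrane potential dye (535/590 nm) in HEK293 cells expressing PDE4 endogenously. Compounds tested up to 22.9 uM final; 100 uM RO 20-1724 reference.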

Assay [17] addresses Cytochrome P450 3A4 (Homo sapiens) (UniProt P08684). Description: qHTS Assay for Inhibitors and Substrates of Cytochrome P450 3A4 (AID 884). Also: potency is read from the fitted curve at half-maximal effect; nearly all actives have a fitted effect of over 50% in size. The following applies: recombinant CYP3A4, Luciferin-PPXE luminescence; series mostly up to 57.1 µM. Summed up: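 20 nM human CYP3A4 with 25 uM Luciferin-PPXE (at KM) in 200 mM KPO4, preincubated 10 min with compound; NADPH regeneration started a 60 min RT reaction. Luciferin detected by luminescence, normalized to 57 uM ketoconazole as full inhibition.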

[18] abbreviates: measured here: cell count channel max response.
[19] abbreviates: measured here: lipid channel max response.

Molecules are shown by their SMILES. Records with an inconclusive call do not appear. Activity calls are given as the source filed them. Unless noted, calls follow the shape of the dose curve; as a rule, active = well fitted curve in the direction sought with a large enough effect; inconclusive = small, poorly fitted or top-dose-only effect, or another doubt; inactive = no such curve, though single readings can be large; an effect the other way counts as inactive or inconclusive. Bounds are passed on as bounds.

Chain of Glucocorticoid receptor (Homo sapiens) (P04150 whole entry, looked up, the tested form may be a part): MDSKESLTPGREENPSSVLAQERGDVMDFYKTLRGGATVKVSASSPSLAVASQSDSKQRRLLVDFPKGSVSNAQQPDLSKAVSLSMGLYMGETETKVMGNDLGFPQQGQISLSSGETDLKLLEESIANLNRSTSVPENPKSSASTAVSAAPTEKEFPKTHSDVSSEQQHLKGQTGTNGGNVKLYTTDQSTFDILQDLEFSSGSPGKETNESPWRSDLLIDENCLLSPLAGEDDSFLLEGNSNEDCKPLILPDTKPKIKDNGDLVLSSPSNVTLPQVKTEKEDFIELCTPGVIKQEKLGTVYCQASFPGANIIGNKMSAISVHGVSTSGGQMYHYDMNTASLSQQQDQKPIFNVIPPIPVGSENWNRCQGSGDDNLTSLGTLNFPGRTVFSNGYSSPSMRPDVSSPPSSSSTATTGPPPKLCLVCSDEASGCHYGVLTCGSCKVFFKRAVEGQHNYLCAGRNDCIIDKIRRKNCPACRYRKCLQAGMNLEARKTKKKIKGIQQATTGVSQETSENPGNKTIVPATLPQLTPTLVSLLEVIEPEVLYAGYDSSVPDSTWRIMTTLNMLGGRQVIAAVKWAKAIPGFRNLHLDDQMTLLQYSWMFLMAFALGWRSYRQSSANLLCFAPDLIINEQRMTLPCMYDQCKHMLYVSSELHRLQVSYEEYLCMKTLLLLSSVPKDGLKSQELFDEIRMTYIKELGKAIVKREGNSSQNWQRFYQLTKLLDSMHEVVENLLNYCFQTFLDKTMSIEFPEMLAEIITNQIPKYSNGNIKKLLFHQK
Chain of Dual specificity protein kinase CLK4 (Homo sapiens) (Q9HAZ1 whole entry, looked up): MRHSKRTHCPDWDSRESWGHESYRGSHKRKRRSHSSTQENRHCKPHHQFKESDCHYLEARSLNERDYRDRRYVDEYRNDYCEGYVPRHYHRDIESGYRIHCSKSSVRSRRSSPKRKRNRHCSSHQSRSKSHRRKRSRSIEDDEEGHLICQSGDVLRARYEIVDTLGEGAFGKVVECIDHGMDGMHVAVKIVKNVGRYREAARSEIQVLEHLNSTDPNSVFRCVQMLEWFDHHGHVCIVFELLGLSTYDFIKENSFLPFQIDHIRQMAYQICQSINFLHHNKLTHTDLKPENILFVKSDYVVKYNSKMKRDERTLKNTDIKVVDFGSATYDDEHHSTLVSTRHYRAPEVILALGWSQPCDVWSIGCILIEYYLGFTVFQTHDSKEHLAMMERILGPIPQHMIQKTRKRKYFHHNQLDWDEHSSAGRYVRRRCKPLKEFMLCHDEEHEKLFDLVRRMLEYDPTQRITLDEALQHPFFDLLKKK
Chain of Ubiquitin carboxyl-terminal hydrolase 1 (Homo sapiens) (O94782 whole entry, looked up): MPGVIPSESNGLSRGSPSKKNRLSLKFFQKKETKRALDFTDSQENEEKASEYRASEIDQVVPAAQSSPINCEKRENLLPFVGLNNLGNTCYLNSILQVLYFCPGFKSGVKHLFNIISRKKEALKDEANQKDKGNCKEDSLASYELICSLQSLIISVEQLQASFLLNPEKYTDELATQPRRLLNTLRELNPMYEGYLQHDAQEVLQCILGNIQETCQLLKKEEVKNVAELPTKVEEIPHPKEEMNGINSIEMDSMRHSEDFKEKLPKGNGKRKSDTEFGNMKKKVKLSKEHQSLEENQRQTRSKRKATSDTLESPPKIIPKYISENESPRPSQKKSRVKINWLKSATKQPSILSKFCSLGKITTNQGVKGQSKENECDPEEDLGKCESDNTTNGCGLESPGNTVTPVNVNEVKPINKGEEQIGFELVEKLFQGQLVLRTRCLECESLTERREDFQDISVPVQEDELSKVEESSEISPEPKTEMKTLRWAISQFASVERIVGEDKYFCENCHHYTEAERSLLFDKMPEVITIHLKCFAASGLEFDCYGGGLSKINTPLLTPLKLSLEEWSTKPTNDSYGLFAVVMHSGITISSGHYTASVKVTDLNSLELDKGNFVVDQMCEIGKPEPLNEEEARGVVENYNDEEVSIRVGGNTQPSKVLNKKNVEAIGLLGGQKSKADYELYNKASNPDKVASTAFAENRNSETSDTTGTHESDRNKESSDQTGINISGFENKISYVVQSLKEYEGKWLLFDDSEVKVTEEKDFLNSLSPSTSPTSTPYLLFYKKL
Chain of Cytochrome P450 3A4 (Homo sapiens) (P08684 whole entry, looked up): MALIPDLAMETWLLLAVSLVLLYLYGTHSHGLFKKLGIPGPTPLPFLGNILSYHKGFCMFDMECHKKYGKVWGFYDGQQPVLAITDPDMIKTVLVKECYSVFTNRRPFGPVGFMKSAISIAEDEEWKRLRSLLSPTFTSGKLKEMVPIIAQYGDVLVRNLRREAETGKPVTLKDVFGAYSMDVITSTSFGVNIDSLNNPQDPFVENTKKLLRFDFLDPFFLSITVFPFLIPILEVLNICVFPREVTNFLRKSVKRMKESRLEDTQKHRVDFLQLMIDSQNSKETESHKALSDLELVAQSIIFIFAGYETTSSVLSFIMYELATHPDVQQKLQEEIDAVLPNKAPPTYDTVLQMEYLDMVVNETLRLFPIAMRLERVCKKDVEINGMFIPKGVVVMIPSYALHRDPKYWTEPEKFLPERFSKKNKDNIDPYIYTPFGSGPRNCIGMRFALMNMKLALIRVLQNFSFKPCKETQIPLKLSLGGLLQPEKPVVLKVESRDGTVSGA
Chain of Lysosomal acid glucosylceramidase (Homo sapiens) (P04062 whole entry, looked up): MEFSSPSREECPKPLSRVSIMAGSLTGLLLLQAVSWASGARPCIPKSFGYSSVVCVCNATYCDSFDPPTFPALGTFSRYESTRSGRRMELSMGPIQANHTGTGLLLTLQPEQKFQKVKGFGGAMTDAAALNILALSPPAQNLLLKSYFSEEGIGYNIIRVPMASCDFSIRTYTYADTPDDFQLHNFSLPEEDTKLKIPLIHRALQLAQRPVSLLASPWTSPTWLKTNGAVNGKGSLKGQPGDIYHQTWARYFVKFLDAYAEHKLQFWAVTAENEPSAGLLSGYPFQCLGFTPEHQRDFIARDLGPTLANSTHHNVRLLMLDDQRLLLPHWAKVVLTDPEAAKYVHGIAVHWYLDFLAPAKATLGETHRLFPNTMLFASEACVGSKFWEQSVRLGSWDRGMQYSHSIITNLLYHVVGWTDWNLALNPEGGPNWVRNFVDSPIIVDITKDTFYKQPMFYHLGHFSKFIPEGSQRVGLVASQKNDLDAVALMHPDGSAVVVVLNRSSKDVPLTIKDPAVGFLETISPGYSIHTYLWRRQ
Chain of Cytochrome P450 1A2 (Homo sapiens) (P05177 whole entry, looked up): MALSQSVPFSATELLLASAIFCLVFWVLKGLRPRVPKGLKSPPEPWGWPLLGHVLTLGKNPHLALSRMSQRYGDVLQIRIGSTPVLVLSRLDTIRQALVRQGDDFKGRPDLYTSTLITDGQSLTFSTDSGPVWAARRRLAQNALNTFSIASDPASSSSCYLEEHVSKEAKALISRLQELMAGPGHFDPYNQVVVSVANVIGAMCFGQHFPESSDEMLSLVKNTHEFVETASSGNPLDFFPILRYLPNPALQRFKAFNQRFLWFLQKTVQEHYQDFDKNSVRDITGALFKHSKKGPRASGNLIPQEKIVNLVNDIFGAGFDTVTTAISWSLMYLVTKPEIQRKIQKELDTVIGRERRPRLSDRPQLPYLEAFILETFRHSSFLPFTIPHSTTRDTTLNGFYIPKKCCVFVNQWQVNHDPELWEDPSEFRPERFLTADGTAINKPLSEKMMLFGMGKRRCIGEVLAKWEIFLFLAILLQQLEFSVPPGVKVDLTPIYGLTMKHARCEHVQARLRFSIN
Chain of 3',5'-cyclic-AMP phosphodiesterase 4B (Homo sapiens) (Q07343 whole entry, looked up): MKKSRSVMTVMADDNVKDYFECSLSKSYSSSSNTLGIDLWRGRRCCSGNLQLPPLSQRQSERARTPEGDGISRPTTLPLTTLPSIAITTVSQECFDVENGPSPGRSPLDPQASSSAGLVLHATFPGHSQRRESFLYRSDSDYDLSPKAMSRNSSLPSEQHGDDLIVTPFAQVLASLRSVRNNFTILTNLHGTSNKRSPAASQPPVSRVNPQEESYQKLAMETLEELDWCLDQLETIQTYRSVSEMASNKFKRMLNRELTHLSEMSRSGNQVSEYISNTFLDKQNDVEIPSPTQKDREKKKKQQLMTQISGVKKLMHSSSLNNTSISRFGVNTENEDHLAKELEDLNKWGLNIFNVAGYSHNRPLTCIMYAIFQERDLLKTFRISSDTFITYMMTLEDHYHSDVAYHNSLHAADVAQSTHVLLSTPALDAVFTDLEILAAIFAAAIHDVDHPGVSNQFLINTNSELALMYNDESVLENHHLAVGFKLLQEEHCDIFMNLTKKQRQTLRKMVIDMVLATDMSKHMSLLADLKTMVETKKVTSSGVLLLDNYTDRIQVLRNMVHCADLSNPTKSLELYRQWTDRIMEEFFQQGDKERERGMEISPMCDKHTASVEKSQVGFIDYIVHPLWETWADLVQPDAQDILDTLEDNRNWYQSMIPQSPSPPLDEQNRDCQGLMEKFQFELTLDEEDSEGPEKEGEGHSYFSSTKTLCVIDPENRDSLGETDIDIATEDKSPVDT

On to `COc1cccc(Nc2ncc3nc(CCc4ccccc4)c(=O)n(C)c3n2)c1`, for which the Potency in [1] was > 11.4 µM (inactive); in assay [4] it was > 9.22 µM (inactive); in assay [5], > 46 µM (inactive). Further, the activity change, negative = inhibition in [2] is 21.6% (inactive); in [7], -10% (inactive). Also, the activity, negative = inhibition in assay [3] was -7.18% (inactive). In assay [6], the result was inactive. In addition, the max response turned out to be 27.3% in [7] (setting [18]) and 12.3% in assay [7] (setting [19]). Also, the Potency entry in assay [8], in [9], in assay [10], in assay [11] and in [12] was “inactive” in each case.
Regarding `COc1cccc(Nc2ncc3nc(-c4ccccc4)c(=O)n(Cc4cccs4)c3n2)c1`, the activity change, negative = inhibition in [13] was -7.2% (inactive); in [2], -11.8% (inactive); in assay [7] it was 5.46% (inactive). Moreover, the activity, negative = inhibition in assay [3] is 21.9% (inactive). For the same compound, the Potency was > 9.22 µM (inactive) in assay [4] and > 46 µM (inactive) in assay [5]. In assay [6], the compound was called inactive. In addition, the max response turned out to be 20.3% in assay [7] (setting [18]) and 24.9% in [7] (setting [19]). In addition, the Potency entry in assay [8], in assay [9], in [10], in [11] and in [12] was “inactive” each time.
Turning to `CCNc1ncc2nc(-c3cn(C)c4ccccc34)c(=O)n(C)c2n1`, the activity change, negative = inhibition in assay [13] was -15.1% (inactive); in assay [2] it was 2.68% (inactive); in assay [7], 8.66% (inactive). The figures for the Potency in assay [14], in assay [4] and in assay [5] were 0.1 µM (active), > 9.22 µM (inactive) and > 46 µM (inactive), respectively. In [3], the activity, negative = inhibition is -2.13% (inactive). Also, the outcome in [6] was inactive. Also, the Potency result in assay [15], in assay [8], in [9], in assay [10], in assay [11] and in [12] was “inactive” in each case. Besides, the max response in assay [7] (setting [18]) turned out to be 19.5%; in assay [7] (setting [19]) it was 27.7%.
For the compound `O=c1c(-c2ccc(Cl)cc2)nc2cnc(N3CCNCC3)nc2n1Cc1cccs1`, the Potency in assay [1] was > 11.4 µM (inactive); in [14], 12.6 µM (active); in [4], > 9.22 µM (inactive); in assay [5], > 46 µM (inactive); in assay [17] it was 5.01 µM (active). The Potency result in assay [16], in assay [15], in assay [8], in [9], in [10] and in [12] was “inactive” in each case. Besides, the activity change, negative = inhibition in [7] is 0.33% (inactive). For the same compound, the max response was -11.5% in assay [7] (setting [18]) and -12.6% in [7] (setting [19]).
